The list is not random: actives were taken first. Their share in the collection is about 1%.
DUSP3 inh: VHR1 phosphatase inhibitors, primary screen, biochemical, absorbance, uHTS. inhibition, % at 13.3 µM. Dual specificity protein phosphatase 3 (Homo sapiens), P51452. AID 1654, 2009. recombinant VHR phosphatase, pNPP absorbance. actives 0.52% (n = 290,000); in the data active means inhibition above about 50%
Target sequence (P51452 whole entry, looked up): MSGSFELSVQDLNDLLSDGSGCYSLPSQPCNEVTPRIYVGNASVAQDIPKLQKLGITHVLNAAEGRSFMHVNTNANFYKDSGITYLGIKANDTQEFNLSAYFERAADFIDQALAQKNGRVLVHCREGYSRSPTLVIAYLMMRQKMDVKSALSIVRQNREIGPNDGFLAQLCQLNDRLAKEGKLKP
Yp Topo-I inh: Yersinia pestis topoisomerase I inhibitors, primary screen, biochemical, cleavage product accumulation, plate reader, single point; activity, % at 10 µM; Y. pestis Topo-I cleavage product accumulation; actives 0.064% (n = 360,000); in the data active means activity above about 50%, passing the limit was not always enough
BioA inh: M. tuberculosis BioA enzyme inhibitors, primary screen, biochemical, plate reader, single point, HTS. 7,8-diaminopelargonic acid synthase BioA (Mycobacterium tuberculosis). purified M. tuberculosis BioA enzyme. inhibition, % at 9.99 µM. actives 0.096% (n = 360,000). AID 602481, 2012; in the data active means inhibition above about 40%
MazEF act: activators of E. coli MazEF toxin-antitoxin RNase, primary screen, biochemical, fluorescence, uHTS. Endoribonuclease toxin MazF (Escherichia coli (strain K12)), P0AE70. FAM/BHQ RNA-DNA oligo cleavage fluorescence, 5 h. activation, % at 20 µM. actives 0.32% (n = 350,000); in the data active means activation above about 50%
Target sequence (P0AE70 whole entry, looked up): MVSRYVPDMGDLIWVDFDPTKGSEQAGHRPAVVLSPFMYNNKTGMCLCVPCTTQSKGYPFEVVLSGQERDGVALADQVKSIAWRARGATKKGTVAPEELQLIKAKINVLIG
FadD28 binding: inhibitors of FadD28 bisubstrate probe binding, primary screen, biochemical, fluorescence polarization, single point; inhibition, % at 12.5 µM; actives 0.22% (n = 360,000); AID 588549, 2011; in the data active means inhibition above about 8.5%, passing the limit was not always enough
TcdB inh: TcdB glycohydrolase inhibitors, primary screen, biochemical, single point, plate reader. Toxin B (Clostridioides difficile), P18177. TcdB glycohydrolase enzymatic assay. inhibition, % at 9.99 µM. actives 0.24% (n = 350,000). AID 652162, 2013; in the data active means inhibition above about 10%
* hit, by the source's call; x = not tested or not shown; + = active, no number.

SMILES	DUSP3 inh	Yp Topo-I inh	BioA inh	MazEF act	FadD28 binding	TcdB inh
CCN1C(=S)SC(=O)C1=C1C=C(C)OC(C)=C1	-9.1	-0.8	-2.3	+	-1.5	x
C[C@H](CO)N1C[C@H](C)[C@@H](CN(C)CC2CCCCC2)Oc2ccc(NC(=O)NC3CCCCC3)cc2CC1=O	x	x	1.4	x	x	0.2
Cc1ccccc1CS(=O)(=O)Cc1ccc(C(=O)N2CCC3(CC2)OCCO3)o1	50.8*	-7.3	x	2.4	0.1	0.6
CCOc1ccccc1CN1CCNC(=O)C1CC(=O)NC1CCCCCC1 (stereo not given)	-3.6	25.4	0.4	-3.2	-1.3	0.5
Cc1ccc(NC(=O)C2CC(=O)N/C(=N/N=C/c3ccco3)S2)cc1 (stereo not given)	57.9*	3.9	x	4.8	-2.8	x
COCC(=O)Nc1ccc2c(c1)C(=O)N(C)C[C@@H](OC)[C@H](C)CN(C(C)=O)[C@H](C)CO2	x	x	0.6	x	x	0.7
COC(=O)Nc1ccc2c(c1)Nc1ccccc1CC2	0.1	-7.0	0.8	4.8	-1.2	0.8
CCC(C)[C@H](NC(=O)N1CCn2c1nc1ccccc12)C(=O)NCc1ccccc1 (stereo not given in full)	50.2*	20.7	-3.5	14.6	-0.8	-1.1
CN1C(=O)C(C)(C)c2cc(S(=O)(=O)NCc3ccc(C(=O)NCc4ccco4)cc3)ccc21	9.5	2.3	-0.7	139.7*	0.9	0.3
CCOC(=O)N1C2CCC(C2)N1C(=O)OCC	x	0.7	x	7.8	-3.5	1.7
Oc1ccccc1Oc1ncc(Br)c(N2CCOCC2)n1	3.6	-0.1	1.0	-8.4	-4.1	x
c1ccc(-n2nnnc2SCc2ccccn2)cc1	-14.7	-1.1	0.2	-5.2	-0.9	x
O=c1[nH]c2ccccc2n1C1=CCNCC1	52.0*	-4.5	-3.3	6.1	-3.0	0.1
COc1ccc2c(c1)Cc1cc(NC(=O)c3ccccc3-c3ccccc3C(=O)O)ccc1-2	x	12.4	0.4	0.5	10.7*	-3.1
Cc1cc(S(=O)(=O)NC2CC(C)(C)NC(C)(C)C2)c(Cl)cc1Cl	59.7*	-4.8	-2.1	5.4	-1.1	0.0
Cc1cc(NC(=O)C(C)SCC(=O)N(C)CC(=O)Nc2ccc(F)cc2)no1 (stereo not given)	x	100.9*	1.6	-5.4	-1.4	0.9
O=[N+]([O-])c1cccc(C2CC(c3ccccc3)=NN2c2ccccc2)c1 (stereo not given)	-3.5	3.8	1.5	9.4	-0.5	1.3
Cc1cccc2c(=O)c(C(=O)NCCCN3CCOCC3)c[nH]c12	52.9*	-1.5	-3.6	8.3	-1.0	x
CN(CC(=O)O/N=C(\N)c1ccccn1)S(=O)(=O)c1ccc(Br)cc1	8.4	1.3	-0.3	-11.7	-3.0	x
COCc1cc(C)nc(OCC(=O)N/N=C/c2ccc(-c3cc([N+](=O)[O-])ccc3C)o2)c1C#N	-7.9	9.7	0.1	-3.8	2.0	x
COc1ccc(C(=O)N2C[C@H]3[C@@H](c4ccccc42)[C@@H](CO)N3Cc2ccc(Cl)cc2)cc1	x	x	3.5	x	x	0.4
CCOc1ccc2c(ccc(/C=C/c3cc(C)c4cccnc4c3O)[n+]2C)c1	x	-41.7	x	-1.1	15.8*	x
Cc1ccc(/C=C2/NC(=O)N(Cc3ccccc3)C2=O)s1	9.5	7.1	-2.0	41.0	2.5	x
N#Cc1ccc(-c2ccc3c(c2)[C@@H]2[C@@H](CCN2Cc2ccc4c(c2)OCO4)[C@@H](CO)N3)cc1	x	x	x	x	x	-1.4
O=C(N/N=C/c1ccc(OC(=O)c2cccs2)cc1)c1ccccn1	52.8*	1.0	-1.8	-10.4	-1.7	-0.4
SMILES	DUSP3 inh	Yp Topo-I inh	BioA inh	MazEF act	FadD28 binding	TcdB inh
CO[C@@H]1CN(C)C(=O)c2ccc(NC(C)=O)cc2OC[C@H](C)N(Cc2ccncc2)C[C@H]1C	x	x	0.3	x	x	-1.1
CNC(=S)N/N=C(\C)c1ccc(C(C)(C)C)cc1	59.9*	2.2	-1.1	-0.5	-0.9	x
Cc1cc(C(=O)NCCCOC(C)C)c2ccccc2n1	50.3*	-2.5	2.0	-0.2	-0.9	x
COc1cccc(C#Cc2ccc([C@H]3[C@H](CO)N4C(=O)CN(C(C)=O)C[C@@H]34)cc2)c1	x	x	x	x	x	0.2
OCCN(Cc1nc(-c2ccc3c(c2)OCO3)no1)Cc1cccs1	57.8*	11.4	2.6	1.4	-0.2	1.5
O=C1CC(C(=O)Nc2ccc(F)cc2)S/C(=N\N=C\c2ccco2)N1 (stereo not given)	14.7	0.7	x	-2.7	0.2	x
COc1ccc(OC)c(NC(=O)C2CC(=O)N(c3ccccc3)C2)c1 (stereo not given)	-2.5	2.9	0.3	-4.2	-1.5	x
COc1ccc(C(CNC(=O)C2CCN(S(=O)(=O)c3ccc(F)cc3)CC2)N(C)C)cc1 (stereo not given)	-11.9	8.9	-1.7	+	x	-0.8
COCC#Cc1cnc2c(c1)C(=O)N([C@@H](C)CO)C[C@@H](C)[C@@H](CN(C)C)O2	x	x	-3.6	x	x	-0.7
COC(=O)C1=C(c2ccc(OCc3ccccc3)cc2)C[C@@H]2CC[C@H]1N2C(=O)NCCCc1ccccc1	x	10.5	-0.7	-4.0	-0.3	11.7*
Cc1cccc(-c2nc3c(c(SCC(=O)N4CCOCC4)n2)COC(C)(C)C3)c1	59.8*	-0.5	x	13.2	0.1	0.8
COCC(=O)Nc1ccc2c(c1)OC[C@H](C)N(CCC(F)(F)F)C[C@H](C)[C@@H](OC)CN(C)C2=O	x	x	-5.5	x	x	-0.8
O=C(C[C@H]1C/C=C\CC[C@H](Cc2ccc(F)cc2)C(=O)O[C@@H](c2ccccc2)CNC1=O)N[C@H](CO)Cc1ccccc1	x	45.6	-0.8	3.8	0.3	0.7
CCCCn1nnnc1SCC(=O)c1ccc(C)c(C)c1	-31.4	52.1*	0.3	1.2	-4.9	x
O=C(N[C@@H]1C[C@@H]2O[C@@H](CO)CC[C@@H]2O[C@@H]1CCc1ccc(C#Cc2ccccc2)cc1)c1ccccn1	x	x	x	x	x	0.1
Cc1ccc(Cl)cc1OCC(=O)NCCOC(=O)Nc1sc(=S)n(C)c1C	55.4*	-0.4	x	2.0	0.3	x
C[C@@H]1CN([C@@H](C)CO)C(=O)Cc2cc(N(C)C)ccc2O[C@H]1CN(C)S(=O)(=O)c1cccs1	x	x	4.8	x	x	x
CCN(CC)c1ccc(N=Cc2ccc(N(CC)CC)cc2O)cc1	-12.2	-16.5	x	162.2*	-2.0	x
N#Cc1ccccc1NC(=O)c1cc(=O)c2ccccc2o1	18.8	-6.3	x	9.8	12.3*	0.5
Cc1ccc2c(c1)c(C)cc[n+]2Cc1ccccc1	-8.8	-7.4	2.1	8.9	0.7	x
COC(=O)C1=C(c2ccc(-c3ccccc3)c(F)c2)C[C@@H]2CC[C@H]1N2C(=O)NCc1ccco1	x	55.7*	0.0	-2.3	-1.9	-0.8

High-throughput results from PubChem BioAssay.
